From PubChem BioAssay come the findings set out here.

Molecules are shown by their SMILES. Calls of active or inactive are those of the source.

For assay [1], the system named is Plasmodium falciparum Sir2 (PF13_0152, Sir2A). Nature of the assay: pfSir2 binders on small-molecule microarrays, primary screen, biochemical, small-molecule microarray, 635 nm fluorescence (AID 1098).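 Also: score merges spot fluorescence intensity with its signal-to-noise ratio.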 As to conditions: small-molecule microarray binding, fluorescence 635 nm; higher = more signal.
Assay [2] can be described thus: small-molecule microarray binders of probe aDKK1, primary screen, biochemical, biotinylated probe, 635/667 nm fluorescence (AID 1099).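 Also: score merges 667nm spot fluorescence with signal to noise across triplicate slides; reference of the scale not given here.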 Conditions: higher = more signal.
Assay [3] in a line: small-molecule microarray binders of probe aCHRDL2, primary screen, biochemical, biotinylated probe, 635/667 nm fluorescence (AID 1100). As to conditions: higher = more signal.
Assay [4] is described as follows: splicing luciferase reporter signal modulators, primary screen, spliceosome inhibition project, cell-based, HEK293, splice +/- reporter (AID 1101).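 Also: HEK293 cells carrying a splicing-competent luciferase reporter gene; test concentration not given here.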 Conditions: luminescence, 24 h, higher = more signal, called active from +8 up or from −8 down. A general note: In a reporter assay the amount or activity of a reporter protein is the signal.
Assay [5] addresses Fibroblast growth factor 10 (Homo sapiens) (UniProt O15520). Description: FGF10 binders on small-molecule microarrays, primary screen, biochemical, small-molecule microarray, 635 nm fluorescence (AID 1102). As to conditions: FGF10 binding, fluorescence 635 nm, higher = more signal.
For assay [6], the system named is glycogen synthase kinase-3 (GSK3A per assay name; protocol says GSK3B). Nature of the assay: GSK3 binders on small-molecule microarrays, primary screen, biochemical, small-molecule microarray, 635 nm fluorescence, GSK3A (AID 1103). Also: the record names both GSK3A and GSK3B. As to conditions: small-molecule microarray binding, fluorescence 635 nm; higher = more signal.
In assay [7] the target is Epidermal growth factor receptor (Homo sapiens) (UniProt P00533). Nature of the assay: EGFR binders on small-molecule microarrays, primary screen, biochemical, small-molecule microarray, 635 nm fluorescence (AID 1104).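 Also: score merges 667 nm emission intensity with spot signal to noise over triplicate slides.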 Conditions: EGFR binding, higher = more signal.
Chain of Epidermal growth factor receptor (Homo sapiens) (P00533 whole entry, looked up): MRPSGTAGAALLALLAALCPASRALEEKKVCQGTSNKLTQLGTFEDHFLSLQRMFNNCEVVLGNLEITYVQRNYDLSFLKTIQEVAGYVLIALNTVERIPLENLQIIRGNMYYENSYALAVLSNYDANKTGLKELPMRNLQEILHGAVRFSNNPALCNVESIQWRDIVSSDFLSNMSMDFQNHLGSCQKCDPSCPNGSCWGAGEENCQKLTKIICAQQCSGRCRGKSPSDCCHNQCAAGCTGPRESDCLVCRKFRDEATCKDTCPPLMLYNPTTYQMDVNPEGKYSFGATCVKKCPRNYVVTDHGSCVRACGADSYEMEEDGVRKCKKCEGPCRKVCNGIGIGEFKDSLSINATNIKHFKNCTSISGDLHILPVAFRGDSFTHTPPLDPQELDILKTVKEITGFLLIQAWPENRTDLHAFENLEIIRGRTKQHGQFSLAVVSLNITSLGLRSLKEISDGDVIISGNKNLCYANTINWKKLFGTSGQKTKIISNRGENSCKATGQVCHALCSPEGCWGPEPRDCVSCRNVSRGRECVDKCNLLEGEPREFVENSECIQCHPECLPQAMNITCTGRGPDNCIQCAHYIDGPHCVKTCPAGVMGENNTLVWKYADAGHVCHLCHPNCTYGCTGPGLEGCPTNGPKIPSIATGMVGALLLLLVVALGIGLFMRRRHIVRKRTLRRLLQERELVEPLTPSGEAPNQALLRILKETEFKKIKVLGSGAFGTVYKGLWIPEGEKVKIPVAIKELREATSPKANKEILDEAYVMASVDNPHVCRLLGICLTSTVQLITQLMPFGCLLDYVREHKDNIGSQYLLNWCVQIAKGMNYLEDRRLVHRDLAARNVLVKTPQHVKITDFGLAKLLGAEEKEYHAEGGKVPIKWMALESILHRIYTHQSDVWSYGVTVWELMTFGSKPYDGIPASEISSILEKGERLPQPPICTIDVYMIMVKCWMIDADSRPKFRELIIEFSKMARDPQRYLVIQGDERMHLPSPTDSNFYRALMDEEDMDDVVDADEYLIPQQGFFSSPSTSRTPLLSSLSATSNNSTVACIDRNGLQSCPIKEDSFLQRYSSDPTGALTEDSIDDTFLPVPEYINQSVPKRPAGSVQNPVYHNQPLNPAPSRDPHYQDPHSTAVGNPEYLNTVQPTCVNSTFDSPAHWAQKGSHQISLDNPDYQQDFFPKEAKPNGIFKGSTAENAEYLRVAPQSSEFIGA
In assay [8] the target is Follistatin-related protein 3 (Homo sapiens) (UniProt O95633). Nature of the assay: FSTL3 binders on small-molecule microarrays, primary screen, biochemical, small-molecule microarray, 635 nm fluorescence (AID 1105).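 Also: score merges emission near 667 nm and signal to noise per printed spot across three slides.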 Conditions: FSTL3 binding, higher = more signal.
Chain of Follistatin-related protein 3 (Homo sapiens) (O95633 whole entry, looked up): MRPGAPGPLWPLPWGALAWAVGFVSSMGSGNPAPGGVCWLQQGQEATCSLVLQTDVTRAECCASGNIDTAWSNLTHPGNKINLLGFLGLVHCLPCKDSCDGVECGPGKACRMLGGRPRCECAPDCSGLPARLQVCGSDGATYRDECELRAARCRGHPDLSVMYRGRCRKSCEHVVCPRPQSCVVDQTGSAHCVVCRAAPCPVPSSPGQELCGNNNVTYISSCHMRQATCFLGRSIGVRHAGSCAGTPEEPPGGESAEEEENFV
In assay [9] the target is Dickkopf-related protein 1 (Homo sapiens) (UniProt O94907). Nature of the assay: DKK1 binders on small-molecule microarrays, primary screen, biochemical, small-molecule microarray, 635 nm fluorescence scan (AID 1106).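 Also: score merges emission near 667 nm with signal to noise over three replicate slides.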 As to conditions: DKK1 binding, higher = more signal.
Chain of Dickkopf-related protein 1 (Homo sapiens) (O94907 whole entry, looked up): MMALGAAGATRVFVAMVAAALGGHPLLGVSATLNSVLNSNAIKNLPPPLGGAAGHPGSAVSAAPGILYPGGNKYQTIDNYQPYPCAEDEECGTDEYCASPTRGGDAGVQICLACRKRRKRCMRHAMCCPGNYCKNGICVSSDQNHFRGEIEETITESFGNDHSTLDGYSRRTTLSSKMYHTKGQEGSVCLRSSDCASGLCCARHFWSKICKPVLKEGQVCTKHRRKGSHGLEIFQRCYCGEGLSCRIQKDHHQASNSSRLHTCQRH
The subject of assay [10] is Inhibin beta A chain (activin A). Description: INHBA (activin A) binders on microarrays, primary screen, biochemical, small-molecule microarray, 635 nm fluorescence scan (AID 1107).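 Also: mouse activin A protein probed at 4.33 µg/mL on printed slides; score merges bound-protein fluorescence near 667 nm with spot signal-to-noise.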 As to conditions: small-molecule microarray binding, higher = more signal.

Chain of Fibroblast growth factor 10 (Homo sapiens) (O15520 whole entry, looked up): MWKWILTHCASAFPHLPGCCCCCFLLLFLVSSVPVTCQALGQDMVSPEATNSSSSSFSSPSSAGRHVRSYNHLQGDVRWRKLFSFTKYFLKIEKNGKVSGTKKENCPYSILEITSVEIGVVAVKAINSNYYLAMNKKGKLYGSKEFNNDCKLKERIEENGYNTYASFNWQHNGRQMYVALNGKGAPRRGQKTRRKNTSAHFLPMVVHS

`O=C1N(CCS(=O)(=O)c2ccccc2)Cc2ccccc2[C@@H]2OC(c3ccc(OCCCO)cc3)=N[C@]12CCS(=O)(=O)c1ccccc1`: the composite z-score turned out to be 1.14 in [1]; 0.846 in assay [2]; 0.788 in [3]; 1.46 in assay [5]; 1.32 in [6]; 0.89 in [7]. In addition, the results for the composite z-score in assay [8], in [9] and in [10] were 1.48, 1.46 and 1.22, respectively. The z-score in assay [4] is -0.42 (inactive).
Regarding `C=C(CCCC)C(=O)CC[C@@H](OC(=O)c1cccnc1)c1ccc(OCCO)cc1`, the composite z-score is 1.25 in assay [1]; -0.191 in assay [2]; -0.266 in assay [3]; 1.67 in [5]; 0.704 in assay [6]; 0.298 in assay [7]. The composite z-score in [8] turned out to be 1.39; in [9] it was 0.714; in [10], 0.982. Further, the z-score in [4] is 2.51 (inactive).
Consider `O=C1O[C@H](c2ccccc2)[C@H](c2ccccc2)N2[C@H]1[C@@H](C(=O)N1CCCCCCC1)[C@]1(C(=O)Nc3ccc(C#CC4(O)CCCCCC4)cc31)[C@H]2c1ccc(O)cc1`, for which the composite z-score in assay [1] amounted to 1.5; in assay [2], 2.93; in [3], 1.59; in assay [5], 1.19; in assay [6] it was 1.34; in [7], 1.72. For the same compound, the figures for the composite z-score in [8], in [9] and in assay [10] were 1.58, 1.75 and 1.79, respectively. Moreover, in assay [4], the z-score is 0.69 (inactive).
For the compound `C=CC1c2cc(O)c(OC)cc2CCN1Cc1ccc([N+](=O)[O-])o1` (stereo not given), the composite z-score in assay [1] was 1.19; in assay [2], 0.819; in assay [3] it was 0.826; in assay [5] it was 0.367; in assay [6], -0.128; in [7] it was -0.841. In addition, the composite z-score in [8] was -0.15; in [9] it was -0.641; in assay [10], 0.87. For the same compound, the z-score in assay [4] was -0.109 (inactive).
As to `COc1cc(NN2C(C(O)C3CCCCC3)C=CC3C(=O)N(c4ccccc4)C(=O)C32)cc(OC)c1OC` (stereo not given), the composite z-score is 1.11 in [1]; 0.946 in [2]; 1.43 in assay [3]; 0.448 in assay [5]; 0.893 in assay [6]; -0.455 in assay [7]. In addition, the composite z-score in [8] is 0.722; in assay [9] it was -1.37; in [10] it was 0.591. Besides, in assay [4], the z-score was -0.983 (inactive).
On to `COc1ccc([Si](C)(C)[C@H]2[C@H](CCO)O[C@@]3(C(=O)N(Cc4ccccc4)c4ccc(N5CCOC5=O)cc43)[C@@H]2C)cc1`, for which the composite z-score is 0.821 in assay [1]; 0.0261 in assay [2]; -0.214 in assay [3]; 0.977 in [5]; 0.411 in assay [6]; 0.398 in assay [7]. Also, the values for the composite z-score in assay [8], in [9] and in assay [10] were 0.277, 0.0837 and 0.212, respectively. Further, the z-score in assay [4] is -0.711 (inactive).
Regarding `CS(=O)(=O)CCOC(=O)C1=CC(CCCO)=CC(C2CC2)N(Cc2cccc(OC(F)(F)F)c2)C=C1C(=O)OCCS(C)(=O)=O` (stereo not given), the composite z-score in assay [1] was 1.09; in assay [2], 0.0231; in [3], -0.0768; in assay [5], 0.039; in assay [6], 0.306; in [7] it was -0.0252. In addition, the composite z-score in assay [8] was 0.054; in [9], -0.325; in assay [10], 0.911. Also, the z-score in assay [4] was 0.155 (inactive).
Turning to `O=C1O[C@H](c2ccccc2)[C@H](c2ccccc2)N2[C@H]1[C@@H](C(=O)O)[C@]1(C(=O)Nc3ccc(C#CC4(O)CCCCCC4)cc31)[C@H]2c1ccc(O)cc1`, the composite z-score is 0.502 in [1]; -0.2 in [2]; 0.14 in [3]; 0.0884 in assay [5]; -0.103 in [6]; 0.161 in assay [7]. Further, the composite z-score in [8] was -0.544; in assay [9], -0.297; in [10], 0.138. Further, in assay [4], the z-score was -0.574 (inactive).
For the compound `COCCOC(=O)N1C(=O)[C@@]2(c3cc(C#CCC(C(=O)OC)C(=O)OC)ccc31)[C@H](c1ccc(OCCO)cc1)N1[C@H](c3ccccc3)[C@H](c3ccccc3)OC(=O)[C@H]1[C@@H]2C(=O)Nc1nc2ccccc2s1`, the composite z-score in assay [1] is 1.02; in assay [2], 0.0317; in assay [3], -0.108; in [5] it was 0.84; in [6] it was 1.06; in assay [7], 0.292. The composite z-score in assay [8] came to 1.08; in assay [9], 0.279; in [10] it was 0.495. The z-score in [4] was 0.907 (inactive).
With `O=C1OCCC=C[C@H]2OC34C=CCN(c5ccc(Cl)cc5)C(=O)[C@H]3N(CCCCCCO)C(=O)[C@@H]4C12` (stereo not given in full), the composite z-score is 1.12 in assay [1]; -0.0366 in assay [2]; 0.499 in assay [3]; -0.744 in assay [5]; -0.359 in assay [6]; -1.23 in [7]. For the same compound, the figures for the composite z-score in assay [8], in assay [9] and in assay [10] were -0.509, -0.712 and -0.279, respectively. The z-score in [4] is 0.189 (inactive).
As for `CC(C)C(=C=CC[C@@H](O)c1cccc(OCCO)c1)C[C@@H](O)COCc1ccccc1`, the composite z-score in assay [1] is 1.04; in assay [2] it was -0.119; in assay [3], -0.118; in [5] it was 0.543; in assay [6] it was -0.174; in assay [7] it was -0.208. In addition, the composite z-score in [8] was 0.178; in [9], -0.445; in assay [10], 0.198. Moreover, in [4], the z-score was -0.952 (inactive).
In the case of `Cc1ccccc1C(O)C1C=CC2C(=O)N(c3ccccc3)C(=O)C2N1Nc1ccc([N+](=O)[O-])cc1` (stereo not given), the composite z-score came out at 1.3 in assay [1]; 0.25 in assay [2]; 0.793 in assay [3]; 0.597 in assay [5]; 1.29 in assay [6]; 0.217 in assay [7]. Besides, the composite z-score in assay [8] was determined as 1.19; in assay [9], 0.0125; in assay [10] it was 0.816. Besides, the z-score in assay [4] is -0.0433 (inactive).
`O=C1O[C@H](c2ccccc2)[C@H](c2ccccc2)N2[C@H]1[C@@H](C(=O)Nc1nc3ccccc3s1)[C@]1(C(=O)Nc3ccc(C#CC4=CCCCC4)cc31)[C@H]2c1ccc(O)cc1`: the composite z-score was 1.52 in [1]; -0.0399 in [2]; 0.115 in [3]; 0.588 in [5]; 1.22 in assay [6]; 0.308 in [7]. Moreover, the composite z-score in [8] worked out at 0.842; in assay [9] it was 0.188; in assay [10], 0.533. Moreover, the z-score in [4] is -1.31 (inactive).
For the compound `CC(C)[Si]1(C(C)C)OCc2cc(-c3ccc(-c4ccc(Cl)c(Cl)c4)o3)nc(CCc3ccccc3)c21`, the composite z-score was 0.508 in assay [1]; -0.0914 in [2]; -0.17 in assay [3]; 0.187 in [5]; -0.181 in [6]; -0.833 in assay [7]. Also, the composite z-score in assay [8] amounted to 0.169; in assay [9], 0.32; in [10], 0.536. Also, the z-score in [4] is -2.1 (inactive).
On to `C=CCNC(=O)[C@@H]1[C@H]2C(=O)O[C@H](c3ccccc3)[C@H](c3ccccc3)N2[C@H](c2ccc(OCCO)cc2)[C@@]12C(=O)N(C(=O)OCCOC)c1ccc(C#CCCO)cc12`, for which the composite z-score in [1] was 1.12; in [2] it was -0.0139; in [3] it was 0.171; in assay [5], 0.637; in assay [6], 1.28; in assay [7], 0.635. Besides, the composite z-score is 1.24 in assay [8], 0.646 in [9] and 0.63 in [10]. The z-score in assay [4] was -1.53 (inactive).
As for `CC(=O)N1CC(C(O)C2C=CC3C(=O)NC(=O)C3N2Nc2ccc(Cl)cc2Cl)c2ccccc21` (stereo not given), the composite z-score in assay [1] is 0.669; in assay [2] it was 1.95; in assay [3], 1.07; in [5] it was 0.693; in assay [6] it was -0.28; in assay [7] it was -0.105. Moreover, the composite z-score in assay [8] came out at 0.797; in assay [9], 0.0106; in assay [10], 1.19. Moreover, in [4], the z-score is 0.622 (inactive).
